Pf Dd2 growth: inhibitors of Plasmodium falciparum Dd2 growth | 120,000 compounds, 4.3% hits | P. falciparum Dd2 growth, SYBR Green, 72 h | Potency, µM (doses to about 28.9 µM), inactives show at the top dose activity, negative = inhibition, usual class: inhibitors | AID 1347417; active = well fitted inhibition curve with a large enough effect;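 note: plate controls were DMSO vehicle for no effect and reference drug for full effect; nearly all actives have a fitted effect of over 65% in size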
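Infected erythrocytes (Dd2, 0.3% parasitemia, 2.5% hematocrit final) are added to compound in RPMI-1640/Albumax II medium, grown 72 h at 37C in low oxygen, then lysed with saponin/Triton-X containing SYBR Green and read by fluorescence.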
* hit, by the source's call; i = inactive; [ ] = remark or other dose. Only a selection was taken, and hits are over-represented in it overall. Potency is the fitted concentration of half-maximal effect.

SMILES	Pf Dd2 growth
COc1ccc(CNC(=O)CSc2nc(-c3ccc(OC)cc3)cc(C(F)(F)F)n2)cc1	5%
CNC(=O)CCn1ncc2cc(OC3CCc4cccc(-c5ccc(F)cc5)c43)ccc21 (stereo not drawn)	14µM*
Cc1ccc(C(=O)N2CC(Oc3ccc(F)cc3C)C2)cc1	11µM*
COc1ccc(OC)c(NC(=O)Cn2cc(S(=O)(=O)c3ccccc3)c(=O)c3cc(C)ccc32)c1	i
CC(=O)N1CCC(N2CC[C@H](c3nnc(-c4ccco4)o3)C2)CC1	-25%[44.1 µM]
Cc1ncsc1CN1CCc2nn(CC3CC3)c(=O)n2CC1	17%
Cc1cccc(C(=O)N2CCCCCCNC(=O)[C@@H]3CCC[C@@H]32)c1	7%
CCc1cccc(C)c1Nc1c(-c2cccc(O)c2)nc2cnccn12	8.9µM*
COC(=O)c1ccc(-c2nc(-c3ccc(OC)c(OC)c3)no2)cc1	59%
CC(C)OCCCNC(=O)CN1CC2CC(C1)[C@H]1CCCC(=O)N1C2 (stereo partly drawn)	4%
O=C(CN1C(=O)NC2(CCS(=O)(=O)CC2)C1=O)Nc1ccc(F)cc1F	1%
CCC(=O)N1CCc2cc(Br)cc(S(=O)(=O)N3CCCC(C(=O)Nc4cccc(F)c4)C3)c21 (stereo not drawn)	3.5µM*
O=C(c1ccc(N2CCCC(O)C2)nc1)N1CCC(N2CCOCC2)CC1 (stereo not drawn)	21%
O=C(N[C@@H]1CCOC[C@H]1OCCO)c1cccc(-c2ccco2)c1	-3%
Cc1ncsc1CCCNc1nc(-c2ccccn2)nc2c1CCNCC2	i
CC(=O)Nc1ccc(CN[C@@H]2CO[C@H](CNC(=O)c3cccs3)[C@H]2O)cc1	-16%[44.1 µM]
COc1cc(CN2C[C@@H](CO)[C@H](NC(=O)c3cccnc3)C2)ccc1F	-9%
CCn1cc(S(=O)(=O)N2CC[C@H](c3nc(C)no3)[C@H](NC(=O)C3CC3)C2)cn1	8%
COc1ccccc1CCC(=O)N1CCc2nn(C)c(=O)n2CC1	19%
O=C1CC2(CCN(Cc3ccc(C(F)(F)F)cc3)CC2)Oc2cc(Cl)ccc21	i
O=S(=O)(N[C@H]1CO[C@H]2[C@@H]1OC[C@@H]2n1nnnc1Oc1ccc(-n2cncn2)cc1)c1cccs1	-18%
c1cc2nc(C3CCCCN3)[nH]c2cn1 (stereo not drawn)	-15%[44.1 µM]
Cc1noc(C)c1CC(=O)NCCc1noc(C2CC2)n1	-6%
COc1ccc(NC(=O)c2c(NCc3ccc(C)o3)sc3c2CCC(C)C3)cc1 (stereo not drawn)	8.9µM*
O=C1NCCCCCCN(C(=O)c2cccnc2)[C@H]2C[C@H](c3nc(Cc4ccccc4)no3)C[C@@H]12	i
SMILES	Pf Dd2 growth
CC(C)(C)OC(=O)N1CCC(c2c(C(=O)N3CCN(C(=O)c4ccco4)CC3)cnn2-c2ccc(Cl)cc2)CC1	104%[5.79 µM]
CCCS(=O)(=O)N1CCCC(c2nc(C(C)C)no2)CCNC(=O)CC1 (stereo not drawn)	16%
COc1c[nH]c(CN2CCCC(CCc3ccccc3C(F)(F)F)C2)cc1=O (stereo not drawn)	8.9µM*
O=C1NC(=NC2CCCC2)C2(CCN(Cc3ccccc3)C2)N1c1cc(F)cc(F)c1 (stereo not drawn)	1.4µM*
COc1ccc(-c2nc3scc(CCNS(=O)(=O)c4ccc(Oc5ccccc5)cc4)n3n2)cc1	-16%
Cc1cccc(N2CCN(S(=O)(=O)c3cc(Br)cc4c3N(C(=O)C3CC3)CC4)CC2C)c1 (stereo not drawn)	11µM*
Cc1ccc(-c2cccc(CN3CCN(c4ccc(Cl)nn4)C(=O)C3)c2)c(C)c1	-21%
COc1ccc(-c2cn3c(n2)sc2cc(C(=O)Nc4c(C)cccc4C)ccc23)cc1	6%
CCCN(CCC)CCNC(=O)c1cc2c(-c3ccccc3F)nn(C)c2s1	4µM*
CC1(C(=O)NCc2ccncc2)CCc2cnc(NCc3ccccc3)nc21 (stereo not drawn)	i
CS(=O)(=O)CC(O)c1cc2n(n1)CCN(c1cncc(C(N)=O)n1)C2 (stereo not drawn)	-6%
CCCc1noc(-c2ccn3c(CNC(=O)c4ccco4)nnc3c2)n1	i
CN1CCN(c2nc3c(S(=O)(=O)c4ccccc4)nnn3c3ccsc23)CC1	11%
CCC1CN(C(=O)c2ccc(-c3ccsc3)nc2)CCN1C(C)C (stereo not drawn)	i
Cc1ccc(N2CCN(C(=O)[C@@]34CCCC[C@H]3N(C)C(=O)CC4)CC2)cc1	10%
O=C(c1ccccc1)N1CCN2C(=O)N(Cc3ccccn3)C[C@H]2C1	i
Cc1cc(Cl)ccc1OCCN1CCN(C(=O)[C@H]2CCC[C@H](O)C2)CC1	-20%
CN(CC1CCOCC1)C(=O)Nc1ccc2c(c1)OCCO2	-17%
COc1ccc(-c2cc(C(=O)NC3CCNCC3)c3c(C)nn(-c4ccccc4)c3n2)cc1	11µM*
CC1=C[C@@H](CNC(=O)c2cncnc2)[C@H](C(C)C)C[C@H]1Cc1nnc(-c2ccccc2F)o1	-5%
Cc1noc(-c2ccc(OC3CN(C(=O)NCCc4ccccc4)C3)cc2)n1	35%[5.79 µM]
COc1cc(-c2oc3ccc(C)cc3c(=O)c2O)cc(OC)c1OC	13µM*
Cc1cccc([C@H]2C[C@@H](O)[C@@H](O)[C@@H]2NS(C)(=O)=O)c1	6%[44.1 µM]
